The results in this text go back to the supplement of paper PMC6555819.

For this experiment, the system named is PPARg DBDmut IVT, anti-PPARg (DBD mutation: PPARg1 K132A/R137A, NR concentration 270 nM). The experiment in a line: PBM binding z-score (relative to random genomic background probes); higher = stronger binding; sequences stand for … in GC…GCGATTGACAGCGTAGAATGAAGG
Summed up:
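Custom Agilent 4×180K protein-binding microarrays carried double-stranded probes, each with a 34-nt variable region. These regions held direct-repeat seeds, single-nucleotide variants, half-site ablations and random human genomic background sequences. Ligand-free nuclear receptor dimers were incubated on the arrays for 1 h, antibodies against each partner (one per run) detected binding, and scanned fluorescence was regression-normalized. Binding z-scores take the random background probes as reference.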
Regarding ATCGCAAGGTCGACGAGGTGAGTATACACCGTTT, the PBM binding z-score stood at 0.00511. GCTAGTTGGTCAGTAAAAGGTCACACCCCGGTCG came in with a PBM binding z-score of -0.291. Consider ACTAGAAGGCCAAGTTTGGGTCACTCAAACAAAG, for which the PBM binding z-score was -0.287.

Sequence TATACAGGGTCAAAGTCCAGAGTACGAATGTCGA registered a PBM binding z-score of 3.67. Take GCTGCTAGGTCAGGTTGATCAGCTAACGGGTACG: the PBM binding z-score is -0.366. TCATATGGGTAATACAGGTGAAAGTCGGCATCTA: the PBM binding z-score was 0.765. Sequence ACTAGCAGGTCAAGTTTGGGTCACTCAAACAAAG displayed a PBM binding z-score of 0.843.

Consider TCTATTAGTTGAAGGCCAACCGACGAGTCCGTTT, for which the PBM binding z-score stood at 0.553. The value for TTACCAAGGTGAAAGGTTGTTGATGCACGCCTTG was 0.316; that for CGAACTCGGTCATCCAGGACAGTGAATACATTGA was 0.0941; that for TCATAGAGGTAAAAGGTGAAAGTCGGTGTGGTAA was -0.0644. With TTACCAAGGTGAGCTGAGGTCGTTGAACCAACTC, the PBM binding z-score is -1.13.

Regarding TAGCCTAGGTCATTGGGCCAGTATCGTACGCATC, the PBM binding z-score was -0.521. For AGAACTAGGGCAATGAGTTGATAGCACGGGTGGC, the PBM binding z-score was 0.615. Consider CCTACTGGACCATTCAGAGGTCATTGATCATATG, for which the PBM binding z-score is 0.13. CGTCCAAGGTCAAAGGACAGTGAAGAGATGACGG displayed a PBM binding z-score of 0.353. In the case of CGTCAAAGATCAACTAAGGTAACGTAAAGCACGC, the PBM binding z-score was 0.489. As to TAGCCTAGGTCATGTGCCAGTATACCACGCGAAC, the PBM binding z-score is 0.0439. In turn, TCATATAGGTAAACGCTAGGTGAAAGTCCGATCT had a PBM binding z-score of 1.29. Regarding CCGACTGGGGCATAAGGATACCATAAGCCAGCCC, the PBM binding z-score is -1.29. In the case of AATACAGGGTCATTGTAGGCCAGAGTACGCACAG, the PBM binding z-score is 0.86. In turn, ATAGAAAGGTCGAGGTGAGTATAGAGAAAGGGAA returned a PBM binding z-score of 0.872. The sequence ATCTCTAGGTCAAGATAGTTCAGTGAATGCAAAT gave a PBM binding z-score of 2.11. ATACCAAGGTGATCGTGAAGTCGTTGATACTAAC: the PBM binding z-score came to 0.615. Sequence AACTCTAGGTAACCAAGTTCAGTGAATGCCGAAC came in with a PBM binding z-score of 0.215. The value for CCTGCTAGGTCACGGTCAGCTAATCTACAGTATG was 0.203; that for ATATGTAGGTTATGGGTCATTCAGGTTGGTTCGC was 1.93; that for TTATCAAGGTGAGCTGAGGTCGTTGATCCAACTC was -0.126. ATCTCTAGGTAAGGTTCAGTGAAAGATCGATAGA had a PBM binding z-score of 0.757. TGAATGAGGTTAAAGATCTGGGAACGTGGCGTCG registered a PBM binding z-score of -0.223. Regarding CGTCAAAGTACAACTAAGGTAACGTAAAGCACGC, the PBM binding z-score is 0.398.

Sequence CAAACTAGGTCAGAACAGGACAGTGAAGGATGAT yielded a PBM binding z-score of 3.64. For the sequence GTACCAAGGTGAATAGGGCGTTGATGAGTAGGCG, the PBM binding z-score is -0.0449. For AGAATGATGTTATACGTAGATCAGGGAAGAAAGT, the PBM binding z-score came out at 1.74. Sequence CCTCGGAGGGCAACAGGAGGTCAGAGCTGCCAGA displayed a PBM binding z-score of -1.13.

CCAGCCAGGTGAAAGGTAACTCAGTCTGGTACGC showed a PBM binding z-score of -0.965. For the sequence CTAGAAAGGTCGTGCTCAGGTGAGTATACCAAAC, the PBM binding z-score turned out to be 0.547. The value for ATATGTAGGTTACATCCGGGTCATTCAGGCTATG was 1.6; that for CCTAGCAGGCCAATTTGGGTCACTCAAGGCTTGA was -1.39.

CCTGCTAGGTCATGGTCAGATAATCTACAGTATG showed a PBM binding z-score of 0.147.
